This note sets out measurements from PubChem BioAssay.

Experiment [1] can be described thus: reducers of endogenous Her2 protein level, primary screen, SKBR3 breast tumor cells, AlphaScreen, ATP viability (AID 461;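 active = Her2 level under about 52% in both replicate screens, with viability over 70% of control, limit read from the data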;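 as to Her2 level: lower value means less Her2 protein in the cells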;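 as to viability: percent of carrier control wells set as 100% viability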). The note with it: 18-24 h, measured here: SKBR3 viability, ATP luminescence, at 10 µM. (In Alpha technology, singlet oxygen from a donor bead excites a nearby acceptor bead.)
Experiment [2] has as its target Receptor tyrosine-protein kinase erbB-2 (Homo sapiens) (UniProt P04626). The experiment is described as above. The conditions noted are these: 18-24 h, at 10 µM, stronger effect = lower value.
Experiment [3] is described as follows: SK-BR-3 cell growth inhibitors, pilot screen, 24 h, human (AID 572;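 active = viability at or below 10% of carrier control in both of two separate runs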;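 also: compound exposure lasted between 18 and 24 h rather than exactly 24 h; 100% = carrier-treated control wells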). The note with it: SK-BR-3 viability, CellTiter-Glo luminescence, at 10 µM, stronger effect = lower value. (In general: Cellular ATP, detected with luciferase, serves as a proxy for viable cell number.)
Experiment [4] can be described thus: HUVEC growth inhibition – cell-based, human, primary screen (AID 575;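 active = viability at or below 30% in both replicate assays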;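 also: 100% = median of untreated cell wells with 0.1% DMSO on each plate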). The conditions noted are these: HUVEC proliferation, CellTiter-Glo luminescence, 72 h; at 10 µM; stronger effect = lower value.
A short description of experiment [5]: growth inhibitors of H69AR lung tumor, primary screen, human, duplicate replicates (AID 580;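 active = viability at or under a set limit in both replicates, limit being median viability minus 3 SD, cut at about 48% in these data, passing the limit was not always enough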;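 also: 100% = mean luminescence of untreated wells and 0% = no signal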). The conditions noted are these: H69AR lung tumor cells viability, ATP luminescence, 72 h; at 10 µM; stronger effect = lower value.
Experiment [6] can be described thus: reversal of MRP1-mediated doxorubicin resistance, pilot screen, H69AR cells, doxorubicin co-treatment (AID 601;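 active = viability loss from added drug above about 55%, and viability with drug at most 40%, in both replicates, limit read from the data, passing the limit was not always enough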). The note with it: CellTiter-Glo, 72 h, at 10 µM; for differential viability (reversal): stronger effect = higher value.
Experiment [7] can be described thus: 384-well plate pilot, post-Golgi transport modulator project, inhibition of yeast transport mutant growth (AID 636; in the data active = inhibition above about 31%). The note with it: absorbance 615 nm, about 18 h, stronger effect = higher value.
Experiment [8] in a line: growth suppression of yeast trafficking mutant, preliminary HTS, modulators of trafficking downstream of Golgi apparatus project, 1536-format plate, OD 615 nm (AID 637; in the data active = inhibition above about 30%). The note with it: yeast transport mutant growth, absorbance 615 nm, 18 h; stronger effect = higher value.
Experiment [9] in a line: OD615 S. cerevisiae growth inhibition, permissive medium, pilot counter-assay, permissive growth control for S. cerevisiae lifespan shortening project (AID 705;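 active = growth inhibition above 25% in both replicates, a cutoff set 3 SD above the mean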). The conditions noted are these: OD615, 24 h, at 10 µM, stronger effect = higher value.
Experiment [10] is described as follows: Restrictive medium S. cerevisiae growth inhibition, OD615, pilot screen of yeast lifespan reduction project, restrictive growth control (AID 706;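 active = growth inhibition above a set limit, 3 SD over mean compound inhibition, in both replicates, cut at about 43% in these data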;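 also: modified DeaD lifespan yeast strain shifted to restrictive glucose medium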). The note with it: OD615, 48 h, at 10 µM, stronger effect = higher value.
Experiment [11] in a line: viability gain of MRP-1-high H69AR cells under doxorubicin, pilot screen, MRP-1 activator project, CellTiter-Glo, duplicate (AID 807;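 active = viability increase at or above a cutoff of the median across tested compounds plus 3 SD, cut at about 8.5% in these data, passing the limit was not always enough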;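 also: compound pretreatment 18-22 h then 72 h combined with doxorubicin; 0% = doxorubicin alone and 100% = vehicle without doxorubicin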). The note with it: H69AR viability with doxorubicin, CellTiter-Glo luminescence; at 10 µM; stronger effect = higher value.
A short description of experiment [12]: growth suppression of beta-catenin knockout HCT116, pilot screen, human colon tumor cells (AID 823).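 Also: 0% = wells killed by 20 µM Hyamine and 100% = untreated DMSO cell wells.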 The note with it: CellTiter-Glo, 60 h, at 10 µM, stronger effect = lower value.
Experiment [13] is described as follows: growth suppression of PTEN-deleted HCT116, pilot screen, cell-based, HCT116 clonal line, CellTiter-Glo (AID 824;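 active = viability at or below 27.92% in each of two runs, the all-compound median minus 4 SD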;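 also: 0% = 20 µM Hyamine control and 100% = vehicle cell control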). The note with it: 60 h, at 10 µM, stronger effect = lower value.
Experiment [14] is described as follows: inhibitors of the yeast RAM network, pilot screen, dse1pr::URA3 reporter, 5-FOA selection (AID 869;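 active = inhibition over a set limit, the all-compound mean plus 3 SD, in both replicate runs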;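 also: 0% = DMSO wells with no growth and 100% = 10 µM 1-NA-PP1 with full growth; RAM network block rescues cells from 5-FOA so hits raise OD615 growth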). The note with it: S. cerevisiae dse1pr::URA3 5-FOA growth, OD615, 2 d; at 10 µM; stronger effect = higher value; strain carries analog-sensitive mutant Cbk1 kinase.
Experiment [15] in a line: RAM signaling pathway blockade in yeast – S. cerevisiae, Pdr1DBD-CYC8 efflux-inhibited sensitized strain, primary screen (AID 1298;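 active = RAM network inhibition above 8.4% in each of two replicates, 3 SD over the compound average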;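 also: 0% = DMSO untreated cells without growth and 100% = 10 µM 1-NA-PP1 full growth; higher means more yeast growth rescued from 5-FOA killing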). The note with it: S. cerevisiae cbk1-as DSE1-URA3 strain, 5-FOA growth OD615, 2 d; at 50 µM; stronger effect = higher value.
[16] abbreviates: H69AR cells + 2 uM doxorubicin, measured here: viability with 2 uM doxorubicin, stronger effect = lower value.
Where [17] appears, read: H69AR cells, compound alone cytotoxicity.

Records with an inconclusive call do not appear. The source made the active and inactive calls.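 The calls were made as follows, unless noted: active = cell viability at or below a set limit in both duplicate runs, the limit being the all-compound median minus 4 SD (cut at about 23% in these data, passing the limit was not always enough); inconclusive = no clear call, values can overlap the other calls; inactive = the rest.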

Receptor tyrosine-protein kinase erbB-2 (Homo sapiens), sequence (P04626 whole entry, looked up): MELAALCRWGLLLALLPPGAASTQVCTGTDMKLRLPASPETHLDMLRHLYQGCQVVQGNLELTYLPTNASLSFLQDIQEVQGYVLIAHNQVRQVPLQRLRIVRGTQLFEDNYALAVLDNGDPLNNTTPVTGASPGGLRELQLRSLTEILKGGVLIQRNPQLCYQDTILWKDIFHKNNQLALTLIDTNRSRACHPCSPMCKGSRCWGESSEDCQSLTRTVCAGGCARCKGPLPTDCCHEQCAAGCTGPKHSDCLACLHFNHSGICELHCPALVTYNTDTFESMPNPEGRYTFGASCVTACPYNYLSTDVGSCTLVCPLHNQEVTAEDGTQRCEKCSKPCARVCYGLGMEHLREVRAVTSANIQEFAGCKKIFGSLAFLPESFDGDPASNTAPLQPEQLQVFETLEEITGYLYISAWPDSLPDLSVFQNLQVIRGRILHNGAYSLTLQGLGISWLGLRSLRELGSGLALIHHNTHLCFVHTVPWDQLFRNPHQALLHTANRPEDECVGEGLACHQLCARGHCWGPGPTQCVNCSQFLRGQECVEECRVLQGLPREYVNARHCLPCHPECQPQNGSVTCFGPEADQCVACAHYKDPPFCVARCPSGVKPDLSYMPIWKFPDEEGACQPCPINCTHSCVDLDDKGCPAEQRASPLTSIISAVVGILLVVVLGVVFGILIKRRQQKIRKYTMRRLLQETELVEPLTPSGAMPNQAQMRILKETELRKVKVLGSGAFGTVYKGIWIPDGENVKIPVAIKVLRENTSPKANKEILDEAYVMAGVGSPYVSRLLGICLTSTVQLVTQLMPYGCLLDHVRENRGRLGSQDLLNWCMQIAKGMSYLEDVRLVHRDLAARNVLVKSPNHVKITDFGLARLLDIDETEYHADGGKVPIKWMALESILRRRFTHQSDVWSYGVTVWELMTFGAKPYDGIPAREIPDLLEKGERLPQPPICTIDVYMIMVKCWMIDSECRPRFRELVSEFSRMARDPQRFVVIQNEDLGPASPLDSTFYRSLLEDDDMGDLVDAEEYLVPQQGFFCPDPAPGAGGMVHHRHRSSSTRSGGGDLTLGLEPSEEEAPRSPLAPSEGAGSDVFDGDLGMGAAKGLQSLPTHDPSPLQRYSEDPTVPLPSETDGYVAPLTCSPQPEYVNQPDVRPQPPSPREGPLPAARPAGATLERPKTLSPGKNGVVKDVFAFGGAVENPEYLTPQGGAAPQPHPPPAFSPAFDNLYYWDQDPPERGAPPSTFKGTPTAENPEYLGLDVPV

For orientation: viability means a read-out of living cells in per cent, often relative to untreated cells. One may read the inhibition as the relative decrease from the control value, in per cent. With `CCOC(=O)N1CCN(c2cc(=O)n(-c3cccc(Br)c3)c(=O)[nH]2)CC1`, the viability was 99.5% in experiment [1]; 99.5% (inactive) in experiment [3]; 94.4% (inactive) in experiment [4]; 103% (inactive) in [5]; 85.5% in [6] (setting [16]); 103% in experiment [6] (setting [17]). Also, the results for the viability in experiment [12] and in experiment [13] were 108% (inactive) and 93.5% (inactive), respectively. For the same molecule, the Her2 level in experiment [2] is 108% (inactive). Moreover, the differential viability (reversal) in experiment [6] (H69AR cells + 2 uM doxorubicin) was 17.2% (inactive). Further, the inhibition in [7] was -3.2% (inactive); in experiment [8], -1.8% (inactive); in experiment [14], 3.14% (inactive). Also, the growth inhibition in experiment [9] is -9.72% (inactive); in experiment [10], -24.3% (inactive). Besides, the viability increase in [11] was -2.79% (inactive). In experiment [15], the RAM network inhibition was 3.07% (inactive).
Consider `CN1CCN(Cc2nc3c(c(=O)n(C)c(=O)n3C)n2Cc2ccccc2Cl)CC1`, for which the viability in experiment [1] is 80.5%; in experiment [3] it was 80.5% (inactive); in experiment [4], 86.5% (inactive); in experiment [5], 86.9% (inactive); in [6] (setting [16]), 79.8%; in experiment [6] (setting [17]), 86.9%. The viability is 91.8% (inactive) in experiment [12] and 91.3% (inactive) in [13]. In addition, the Her2 level in experiment [2] was 97.5% (inactive). The differential viability (reversal) in experiment [6] (H69AR cells + 2 uM doxorubicin) is 7.12% (inactive). The inhibition is -5.07% (inactive) in [7], -2.17% (inactive) in experiment [8] and 1.5% (inactive) in [14]. In addition, the results for the growth inhibition in experiment [9] and in experiment [10] were -5.17% (inactive) and -14.4% (inactive), respectively. The viability increase in [11] was -2.56% (inactive). Moreover, the RAM network inhibition in experiment [15] is 4.45% (inactive).
On to `COc1cccc(/C=N/n2cnnc2)c1OCc1ccccc1`, for which the viability in experiment [1] was 98%; in experiment [3] it was 98% (inactive); in experiment [4], 93.2% (inactive); in experiment [5], 97.8% (inactive); in experiment [6] (setting [16]) it was 90.8%; in experiment [6] (setting [17]), 97.8%. For the same molecule, the viability in experiment [12] is 107% (inactive); in experiment [13], 98.9% (inactive). Moreover, the Her2 level in [2] was 104% (inactive). In addition, the differential viability (reversal) in [6] (H69AR cells + 2 uM doxorubicin) is 7.02% (inactive). Also, the inhibition in [7] was 0% (inactive); in [8], -0.16% (inactive); in [14] it was 0.69% (inactive). Also, the growth inhibition was -14.7% (inactive) in [9] and -17% (inactive) in experiment [10]. For the same molecule, the viability increase in [11] was -0.6% (inactive). Also, the RAM network inhibition in experiment [15] is -1.19% (inactive).
As for `CCCCn1c(NCc2ccccc2O)nc2ccccc21`, the viability in experiment [1] is 98%; in [3] it was 98% (inactive); in experiment [4] it was 79.5% (inactive); in [5] it was 88.1% (inactive); in experiment [6] (setting [16]) it was 83.4%; in [6] (setting [17]), 88.1%. Also, the viability in experiment [12] was 79.7% (inactive); in experiment [13], 75.1% (inactive). In addition, the Her2 level in experiment [2] was 124% (inactive). Besides, in [6] (H69AR cells + 2 uM doxorubicin), the differential viability (reversal) was 4.67% (inactive). Further, the figures for the inhibition in [7], in experiment [8] and in [14] were -4.27% (inactive), -2.33% (inactive) and 0.34% (inactive), respectively. The growth inhibition is -1.67% (inactive) in experiment [9] and -11.8% (inactive) in experiment [10]. Moreover, the viability increase in experiment [11] was -5.25% (inactive). For the same molecule, the RAM network inhibition in [15] is 3.36% (inactive).
With `CC(C)c1ncc(C(O)c2cccc3ccccc23)n1C` (stereo not given), the viability in experiment [1] was 97.5%; in [3], 97.5% (inactive); in experiment [4], 113% (inactive); in experiment [5] it was 87.5% (inactive); in [6] (setting [16]), 83.5%; in [6] (setting [17]), 87.5%. The viability in experiment [12] is 81.6% (inactive); in experiment [13] it was 79.1% (inactive). Moreover, the Her2 level in experiment [2] was 129% (inactive). For the same molecule, the differential viability (reversal) in [6] (H69AR cells + 2 uM doxorubicin) is 4.07% (inactive). Moreover, the inhibition in [7] was -4.68% (inactive); in [8] it was -5.5% (inactive); in [14] it was 1.15% (inactive). The values for the growth inhibition in experiment [9] and in experiment [10] were -21.2% (inactive) and -7.64% (inactive), respectively. The viability increase in experiment [11] is -0.83% (inactive). Besides, the RAM network inhibition in experiment [15] is 0.82% (inactive).
